# FLuc counter: inhibits or activates purified firefly luciferase, miR-21 counter-screen; purified FLuc, Km substrates, luminescence inhibition; Potency, µM (titrated, usually from 57.5 µM), hits mostly inhibitors; hit rate 6.9% among 360,000; note: nearly all actives have a fitted effect of over 55% in size
# Target sequence (P08659 whole entry, looked up): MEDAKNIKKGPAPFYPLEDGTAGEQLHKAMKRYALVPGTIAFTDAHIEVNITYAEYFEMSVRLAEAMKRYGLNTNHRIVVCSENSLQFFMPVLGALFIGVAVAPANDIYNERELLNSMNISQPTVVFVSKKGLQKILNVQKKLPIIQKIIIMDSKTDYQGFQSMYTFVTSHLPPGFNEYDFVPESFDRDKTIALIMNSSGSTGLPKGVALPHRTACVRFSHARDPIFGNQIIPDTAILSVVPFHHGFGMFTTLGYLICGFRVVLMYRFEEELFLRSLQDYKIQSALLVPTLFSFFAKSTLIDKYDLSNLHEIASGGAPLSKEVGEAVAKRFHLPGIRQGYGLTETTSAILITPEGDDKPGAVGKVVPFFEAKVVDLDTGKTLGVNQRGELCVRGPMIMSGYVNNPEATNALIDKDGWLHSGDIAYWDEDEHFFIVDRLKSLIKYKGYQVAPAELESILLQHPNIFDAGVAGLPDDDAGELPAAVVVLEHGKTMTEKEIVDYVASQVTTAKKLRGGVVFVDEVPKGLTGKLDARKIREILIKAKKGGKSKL
#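 Purified P. pyralis luciferase, 10 nM final, with Km-level 10 uM D-luciferin and 10 uM ATP in 50 mM Tris acetate pH 7.5, 10 mM Mg acetate, 0.01% Tween-20, 0.05% BSA; 6-point qHTS titration about 60 µM downward; luminescence read.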
# Luc counter: counter-screen: inhibitors of Kinase-Glo firefly luciferase. Q27757. hit rate 0.28% among 200,000. Potency, µM (series often up to 38.3 µM), hits mostly inhibitors. Kinase-Glo luciferase, ATP luminescence, 8 min. AID 1379; note: nearly all actives have a fitted effect of over 60% in size
#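 Substrate mix (final 50 mM imidazole pH 7.2, 50 mM KCl, 7 mM MgCl2, 10 uM ATP, 0.01% Tween 20, 0.05% BSA) plus pin-tool compound, then Kinase-Glo detection mix; 8 min ambient, luminescence read.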
# ELG1 genotox: inducers of genotoxicity in HEK293T ELG1-luciferase cells; HEK293T ELG1-luciferase reporter, luminescence, 16 h; Potency, µM (highest dose often 46 µM), hits mostly activators; hit rate 1.3% among 330,000; AID 504466; note: nearly all actives have a fitted effect of over 60% in size
#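 Cells (2,000/well) expressing the ELG1-luciferase fusion are dosed by pin tool and kept 16 hr at 37 °C, 5% CO2. Signal comes from ONE-Glo luciferase reagent after 30 min at room temperature.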
# SMN2 splice enh: SMN2 splice variant enhancement; HEK293 SMN2-luciferase splicing reporter, luminescence, 30-36 h; Potency, µM (highest dose often 46.1 µM), most hits filed as activators; hit rate 2.8% among 210,000; note: nearly all actives have a fitted effect of over 55% in size
#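 HEK293 cells carry an SMN2 minigene-luciferase reporter in which exon 7 inclusion puts luciferase in frame. Cells were seeded at 2000 cells/well, attached for 10-12 hours, then exposed to compounds for 30-36 hours at 37C before ONE-Glo luminescence.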
# NPC1 promoter act: NPC1 promoter activation. Huh7 NPC1 promoter luciferase reporter, 24 h. Potency, µM (titrated, usually from 9.22 µM), actives largely listed as activators. hit rate 2.4% among 320,000. AID 485313; note: nearly all actives have a fitted effect of over 60% in size
#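 Stable NPC1-promoter luciferase Huh7 line; cpd (DMSO) 24 h, 37 °C, 5% CO2; Amplite luciferase reagent 10 min RT; luminescence readout. qHTS format.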
# Rab9 promoter act: Rab9 promoter activation; Potency, µM (doses to about 9.22 µM), hits mostly activators; hit rate 2.8% among 320,000; Huh7 Rab9 promoter-luciferase reporter, luminescence, 24 h; note: nearly all actives have a fitted effect of over 60% in size
#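 Luminescence from Amplite-detected luciferase (10 minutes, ambient) reports Rab9 promoter activation. Before that, stable Rab9-luciferase Huh7 cells (1500/well, reduced-serum OP-MEM I plus 10% FBS) were exposed to compound for 24 hours at 37C.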
# Numbers stand for hits; i = inactive; ? = inconclusive; nt = not tested or not shown. Rows were chosen to be rich in hits. Some 7.5% of all compounds tested hit in one or more screens of this group. Calls come from the whole dose curve; as a rule, active = well fitted curve in the direction sought with a large enough effect; inconclusive = small, poorly fitted or top-dose-only effect, or another doubt; inactive = no such curve, though single readings can be large; an effect the other way counts as inactive or inconclusive.
SMILES,FLuc counter,Luc counter,ELG1 genotox,SMN2 splice enh,NPC1 promoter act,Rab9 promoter act
O=C(/C=C\N1CCOCC1)c1ccc(Br)cc1,15.1µM,nt,?,nt,?,?
CC1=C(c2ccc(C(C)C)cc2)S(=O)(=O)N=C1N1CCC(C(=O)NCc2ccccc2)CC1,i,nt,nt,nt,nt,nt
COc1ccc(NC(=O)CSc2nc3c(oc4ccccc43)c(=O)n2-c2ccc(C)c(C)c2)cc1,i,nt,nt,i,nt,nt
Cc1cc(=O)oc2cc(NC(=O)c3cccc(F)c3)ccc12,i,nt,i,nt,?,1.41µM
Cc1cccc(C(=O)O/N=C(\N)c2ccccn2)c1,0.269µM,nt,2.59µM,nt,1.58µM,3.98µM
C/C(N[C@@H]1CSCC1O)=C1/C(=O)CC2[C@@H]1C2(C)C (stereo partly specified),nt,i,nt,i,nt,nt
COc1ccc(C(=O)COC(=O)c2ccccc2NS(=O)(=O)c2ccc(O)c([N+](=O)[O-])c2)cc1,10.7µM,nt,i,nt,i,i
CC(C)(C)c1ccc(S(=O)(=O)c2cnc(SCC(=O)Nc3ccc4c(c3)OCCO4)[nH]c2=O)cc1,11µM,nt,nt,i,nt,nt
COc1ccc(OC)c(S(=O)(=O)N2Cc3ccccc3CC2C(=O)Nc2ccc(C(C)=O)cc2)c1 (stereo unspecified),i,nt,nt,i,nt,nt
Cc1ccc(Nc2ncnc(-n3cccc3)n2)cc1Cl,2.7µM,nt,?,nt,?,3.2µM
COc1ccc(-c2csc(NC(=O)CSCC(=O)Nc3cc(C)on3)n2)cc1,?,nt,i,nt,i,i
O=C(Nc1ccc(F)c(F)c1)NC1CCCCC1,15µM,i,i,4.5µM,?,?
CC(=O)Nc1nnc(SCC(=O)Nc2nc(C)cs2)s1,i,nt,i,nt,i,i
Cc1ccc(NCC(=O)c2ccccc2)cc1Cl,?,i,i,18µM,i,i
Cc1ccc(NC(=O)CN(C)C(=O)Cc2c[nH]c3ccccc23)cc1,nt,nt,i,nt,nt,nt
O=C(N/N=C/c1cccc(O)c1)c1csc2ccccc12,21µM,i,i,i,i,i
COc1cc(COC(=O)Oc2ccc(CNC(C)=O)cc2OC)c([N+](=O)[O-])cc1OC,i,nt,i,nt,i,i
O=C(CCS(=O)(=O)c1ccccc1)Nc1nc2c(s1)COc1ccccc1-2,i,i,i,i,i,i
Cc1ccc(NC(=O)c2cc(-c3ccc4c(c3)OCO4)on2)cc1C,i,nt,?,nt,i,i
CCS(=O)(=O)Nc1cccc(-c2nc3cccnc3s2)c1,19µM,nt,i,nt,?,?
Cn1cccc1/C=N/NC(=O)c1cccs1,15µM,nt,?,nt,?,?
COc1ccccc1OCc1cc(C(=O)N2CC3C[C@@H]4CC2C[C@H](C3)C4)no1,17µM,nt,?,nt,4.5µM,3.5µM
COc1cccc(/C=C/C(=O)NNC(=O)c2ccncc2)c1OC,21µM,nt,i,nt,i,i
Cc1ccc(SCC(=O)N2CCc3ccccc32)cc1,9.5µM,i,?,?,i,?
COC(=O)Sc1nnc(-c2ccc(Br)cc2)o1,19µM,i,i,i,i,i
SMILES,FLuc counter,Luc counter,ELG1 genotox,SMN2 splice enh,NPC1 promoter act,Rab9 promoter act
O=C(/C=C/c1ccc2ccccc2n1)N1CCN(c2ccccc2)CC1,i,i,i,i,i,i
CCCCC(=O)Nc1cccc(-c2nnc(-c3ccccc3)o2)c1,?,i,i,?,i,i
O=C(N/N=C/c1ccc[nH]1)c1cc(-c2ccc(Cl)cc2)nc2ccccc12,12µM,i,i,i,i,i
O=C(Nc1cccc(S(=O)(=O)N2CCOCC2)c1)c1ccc2c(=O)n3c(nc2c1)CCCCC3,?,i,i,i,i,i
CCCCC(=O)N1CCc2cc(OC)c(OC)cc2C1COc1ccc(C(=O)OCC)cc1 (stereo unspecified),i,nt,nt,nt,nt,nt
CC(=O)Nc1ccc2c(c1)OCCOCCOc1cc(NC(C)=O)ccc1OCCOCCOCCO2,i,i,i,i,i,i
O=C(NCC1CCCO1)c1cc(-c2ccc(F)cc2)no1 (stereo unspecified),?,nt,?,nt,i,3.16µM
CCn1c(=O)c2c(nc3n2CCN3c2ccc(OC)cc2)n(C)c1=O,i,nt,nt,nt,nt,nt
Cc1ccc(CNC(=O)CCc2c(C)c3cc4c(C)coc4cc3oc2=O)cc1,i,nt,nt,i,nt,nt
Cc1ccc(-c2nc(SCC(=O)N(C)c3c(N)n(Cc4ccccc4)c(=O)[nH]c3=O)n[nH]2)cc1,i,nt,i,nt,i,i
O=C(Nc1ccc(F)cc1)Nc1cccnc1,16.9µM,nt,i,nt,i,i
Cc1cc(N/N=C/c2ccc(Cl)cc2)nc(NCc2ccccc2)n1,15µM,i,i,i,i,i
O=C(/C=C/c1ccc2c(c1)OCO2)c1ccc(F)cc1,4.3µM,i,i,i,i,i
O=C(CCCn1c(=O)c2ccccc2n(Cc2ccc(F)cc2Cl)c1=O)NCCc1ccc(Cl)cc1,i,nt,nt,i,nt,nt
CN1OC(COC(=O)c2ccccc2)CC1c1ccccc1 (stereo unspecified),6.7µM,i,i,i,?,i
Cc1ccc(NC(=O)C(=O)c2ccc(C)cc2)cc1,1.9µM,nt,4.6µM,nt,0.63µM,2.8µM
CCOc1ccc(NC(=O)c2cccc(NC(=O)c3ccccc3)c2)cc1,?,nt,i,nt,?,i
CCCCC(=O)OCc1nc(N)nc(Nc2ccccc2C)n1,19µM,i,?,i,i,i
Cc1cc(C(=O)COC(=O)c2ccc(O)cc2O)c(C)n1-c1ccccc1,2.1µM,nt,?,nt,?,?
CCOC(=O)c1sc2ccccc2c1S(=O)(=O)Nc1c(C)cccc1C,i,nt,nt,nt,nt,nt
CC(C)c1ccc(NC(=O)C2CCN(S(=O)(=O)c3cccc4nsnc34)CC2)cc1,i,nt,nt,i,nt,nt
CCOC(=O)c1ccc(N/C=C/C(=O)c2ccccc2)cc1,6µM,i,i,nt,i,?
O=C(Cn1ncc2c(Cl)cccc21)NCc1cccc(Br)c1,4.78µM,nt,nt,nt,nt,nt
CCC(NC(=O)c1cc(COc2c(F)cccc2F)on1)c1ccncc1 (stereo unspecified),i,nt,i,nt,i,i
CN1CCN(C(=O)c2cc3cc(F)ccc3[nH]2)CC1,i,nt,i,nt,i,i
SMILES,FLuc counter,Luc counter,ELG1 genotox,SMN2 splice enh,NPC1 promoter act,Rab9 promoter act
COc1ccc2c(COC(=O)c3n[nH]c4ccccc34)cc(=O)oc2c1,3µM,i,?,20µM,3.2µM,3.5µM
CCc1ccccc1NC(=O)Cn1nc(C)c2nn(-c3ccc(Cl)cc3)c(C)c2c1=O,i,nt,nt,nt,nt,nt
Cc1cnc(NC(=O)c2sc3ccccc3c2Cl)s1,0.3µM,i,0.65µM,1µM,?,?
Cc1c(CC(=O)NCc2ccccc2Cl)c(=O)oc2cc(O)ccc12,21µM,nt,nt,i,nt,nt
CCOC(=O)C1CCN(C(=O)/C=C/c2ccc3c(c2)OCO3)CC1,15µM,nt,?,nt,0.45µM,0.79µM
c1ccc2c(N3CCOCC3)c3c(nc2c1)CCC3,i,nt,i,nt,i,i
COc1cc(/C=C/c2nc(C#N)c(N3CCN(C)CC3)o2)cc(OC)c1OC,i,nt,nt,i,nt,nt
COc1ccc(NC(=O)c2cc(CC(C)C)on2)cc1OC,?,i,21µM,i,i,i

# Assay outcomes: PubChem, National Center for Advancing Translational Sciences (NCATS)
